Reference: PubChem BioAssay (NCATS)
Records with an inconclusive call do not appear. Activity calls are given as the source filed them. Calls follow the shape of the dose curve; as a rule, active = well fitted curve in the direction sought with a large enough effect; inconclusive = small, poorly fitted or top-dose-only effect, or another doubt; inactive = no such curve, though single readings can be large; an effect the other way counts as inactive or inconclusive.

Assays:
[1] = target: Rap guanine nucleotide exchange factor 3 (Homo sapiens) (UniProt O95398); experiment: Confirmatory qHTS for antagonist of cAMP-regulated guanine nucleotide exchange factor 3 (EPAC1) (AID 1645880); also: nearly all actives have a fitted effect of over 55% in size; also: potency is read from the fitted curve at half-maximal effect
Procedure, shortened: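 Nucleotide exchange uses 100 nM EPAC1, 250 nM RAP1B-BODIPY-GDP and 50 uM GDP, with compounds in a concentration-titration series. After 5 min at room temperature, fluorescence (480 nm ex/540 nm em) is read every 5 min for 30 min. Data are normalized to control ATA and DMSO.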

[2] = target: Rap guanine nucleotide exchange factor 3 (Homo sapiens) (UniProt O95398); experiment: Confirmatory qHTS for agonist of cAMP-regulated guanine nucleotide exchange factor 3 (EPAC1) (AID 1645881); also: nearly all actives have a fitted effect of over 75% in size; also: potency is read from the fitted curve at half-maximal effect;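 as to activation: EPAC1 catalysed release of BODIPY-GDP from Rap1B seen as fluorescence loss; 100% = effect of cAMP agonist control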
[3] = target: Rap guanine nucleotide exchange factor 4 (Homo sapiens) (UniProt Q8WZA2); experiment: Confirmatory qHTS for agonist of cAMP-regulated guanine nucleotide exchange factor 4 (EPAC2) (AID 1645884);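 also: nucleotide exchange releases bodipy-GDP from Rap1 and this lowers its fluorescence; nearly all actives have a fitted effect of over 65% in size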; also: potency is read from the fitted curve at half-maximal effect; as to activation: % is scaled to controls: 0 for no effect and ±100 for the full control effect
[4] = target: Rap guanine nucleotide exchange factor 4 (Homo sapiens) (UniProt Q8WZA2); experiment: Confirmatory qHTS for antagonist of cAMP-regulated guanine nucleotide exchange factor 4 (EPAC2) (AID 1645885); also: nearly all actives have a fitted effect of over 25% in size; also: potency is read from the fitted curve at half-maximal effect; as to activity change, negative = inhibition: % is scaled to controls: 0 for no effect and ±100 for the full control effect
[5] = target: Rap guanine nucleotide exchange factor 3 (Homo sapiens) (UniProt O95398); experiment: Counterscreen qHTS for antagonist of cAMP-regulated guanine nucleotide exchange factor 3 (EPAC1) (AID 1645888);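 also: fluorescence loss as bound BODIPY-GDP is released from Rap1B; % of control where 0% means no effect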
Procedure, shortened: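 Rap1B–BODIPY-GDP (250 nM) with 50 uM GDP; compounds pin-transferred to 9.74 nM–152 uM final (activator) or from 7.32 nM upwards (inhibitor). Fluorescence Ex/Em 480/540 nm read at 5 and 30 min, then after adding cAMP or buffer, at room temperature.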

Rap guanine nucleotide exchange factor 3 (Homo sapiens), sequence (O95398 whole entry, looked up): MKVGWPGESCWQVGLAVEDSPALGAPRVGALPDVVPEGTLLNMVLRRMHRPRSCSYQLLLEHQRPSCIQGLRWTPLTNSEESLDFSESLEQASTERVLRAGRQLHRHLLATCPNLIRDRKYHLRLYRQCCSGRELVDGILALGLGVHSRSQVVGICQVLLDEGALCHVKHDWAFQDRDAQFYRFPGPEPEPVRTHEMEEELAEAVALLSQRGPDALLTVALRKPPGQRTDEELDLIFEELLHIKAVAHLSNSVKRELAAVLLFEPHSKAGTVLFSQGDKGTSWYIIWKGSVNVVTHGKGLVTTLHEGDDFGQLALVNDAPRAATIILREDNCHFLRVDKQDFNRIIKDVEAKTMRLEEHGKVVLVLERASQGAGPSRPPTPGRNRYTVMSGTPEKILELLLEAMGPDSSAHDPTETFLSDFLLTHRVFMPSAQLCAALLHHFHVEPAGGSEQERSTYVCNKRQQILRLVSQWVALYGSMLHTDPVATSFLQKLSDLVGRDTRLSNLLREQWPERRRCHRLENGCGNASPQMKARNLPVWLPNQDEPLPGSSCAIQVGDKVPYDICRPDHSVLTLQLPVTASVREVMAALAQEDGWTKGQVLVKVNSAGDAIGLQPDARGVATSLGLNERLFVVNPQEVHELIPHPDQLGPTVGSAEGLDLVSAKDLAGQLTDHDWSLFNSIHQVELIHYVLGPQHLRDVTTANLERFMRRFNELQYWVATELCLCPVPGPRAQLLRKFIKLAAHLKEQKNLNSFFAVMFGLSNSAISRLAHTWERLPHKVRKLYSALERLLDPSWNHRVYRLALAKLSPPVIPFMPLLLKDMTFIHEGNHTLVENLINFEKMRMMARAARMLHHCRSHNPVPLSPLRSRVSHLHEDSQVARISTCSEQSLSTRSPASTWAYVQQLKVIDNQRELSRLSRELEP
Rap guanine nucleotide exchange factor 4 (Homo sapiens), sequence (Q8WZA2 whole entry, looked up): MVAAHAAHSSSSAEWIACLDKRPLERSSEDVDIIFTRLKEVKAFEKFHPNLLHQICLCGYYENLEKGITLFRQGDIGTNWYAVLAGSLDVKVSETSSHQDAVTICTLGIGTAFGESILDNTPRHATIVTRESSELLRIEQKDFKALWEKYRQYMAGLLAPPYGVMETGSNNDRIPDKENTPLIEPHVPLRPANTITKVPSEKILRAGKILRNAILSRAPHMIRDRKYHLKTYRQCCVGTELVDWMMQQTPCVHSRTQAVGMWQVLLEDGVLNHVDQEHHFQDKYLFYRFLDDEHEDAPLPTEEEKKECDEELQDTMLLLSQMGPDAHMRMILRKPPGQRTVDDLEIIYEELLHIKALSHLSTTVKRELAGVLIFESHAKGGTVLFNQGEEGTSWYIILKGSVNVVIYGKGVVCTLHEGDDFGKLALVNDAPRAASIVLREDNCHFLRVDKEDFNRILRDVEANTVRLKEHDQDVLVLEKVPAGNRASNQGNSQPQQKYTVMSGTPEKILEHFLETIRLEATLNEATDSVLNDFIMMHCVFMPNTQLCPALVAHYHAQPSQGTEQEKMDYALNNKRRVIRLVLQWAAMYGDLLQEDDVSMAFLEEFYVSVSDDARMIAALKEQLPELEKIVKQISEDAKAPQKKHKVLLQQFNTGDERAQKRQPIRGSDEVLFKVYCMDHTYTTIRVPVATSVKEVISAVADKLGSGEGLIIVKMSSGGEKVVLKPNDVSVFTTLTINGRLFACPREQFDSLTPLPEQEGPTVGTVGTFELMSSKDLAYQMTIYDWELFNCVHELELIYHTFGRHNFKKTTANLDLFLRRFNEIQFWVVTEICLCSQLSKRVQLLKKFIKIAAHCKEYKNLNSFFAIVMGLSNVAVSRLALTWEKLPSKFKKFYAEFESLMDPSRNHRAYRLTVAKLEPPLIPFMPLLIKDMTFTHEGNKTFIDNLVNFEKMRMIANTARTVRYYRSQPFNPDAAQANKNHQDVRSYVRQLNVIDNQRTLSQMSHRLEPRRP

O=C(COC(=O)/C=C/c1cccc(C(F)(F)F)c1)NC(=O)NC1CCCC1
inactive: Potency [1] | Potency [2] | activation [3] 4.78% [at 17.1 µM, percent relative to cAMP agonist control] | Potency [4]

COc1cccc(OC)c1NC(=O)c1ccc(-c2cc(Cl)ccc2Cl)o1
inactive: Potency [1] | Potency [2] | Potency [3] | Potency [4]

CCOC(=O)C1CCCN(c2cc(=O)n(C3CCCCC3)c(=O)[nH]2)C1 (configuration not stated)
inactive: Potency [1] | Potency [2] | Potency [3] | Potency [4]

CCCCCCc1ccc(N2C[C@H](Cc3ccccc3)[C@@H](CC(=O)Nc3ccccc3)C2=O)cc1
inactive: Potency [1] | Potency [2] | Potency [3] | Potency [4]

COc1ccc(SC[C@H](C)CN2CC[C@H](C)CCC2=O)cc1
inactive: Potency [1] | Potency [2] | Potency [3] | Potency [4]

O=C(C[N+]12CN3CN(CN(C3)C1)C2)c1ccc(I)cc1
inactive: Potency [1] | Potency [2] | Potency [3] | Potency [4]

COc1ccccc1Nc1nc(N)nc(CN2CCC(C)CC2)n1
inactive: Potency [1] | Potency [2] | Potency [3] | Potency [4]

Cc1cc(-c2cc(F)cc3c2OC(CNC(=O)CCn2cncn2)C3)ccc1F (configuration not stated)
inactive: Potency [1] | Potency [2] | Potency [3] | Potency [4]

Cc1ccc(NC(=O)C2CCN(S(=O)(=O)c3ccc4c(c3)OCCCO4)CC2)nc1
inactive: Potency [1] | Potency [2] | activation [3] 6.5% [at 17.1 µM, percent relative to cAMP agonist control] | Potency [4]

Cc1ccc(S(=O)(=O)N2[C@@H](c3ccc(C(C)(C)C)cc3)C(C(=O)O)=CC[C@H]2c2ccc(C(C)C)cc2)cc1
active: Potency [1] 19 µM
inactive: Potency [2] | Potency [3] | Potency [4]

CCN(CCn1cccn1)Cc1c(C(=O)N2CCCCCCC2)nc2ccc(Cl)cn12
inactive: Potency [1] | Potency [2] | Potency [3] | Potency [4]

CN(C)c1ccc(/C=C/C=C/c2ccnc3ccccc23)cc1
inactive: Potency [1] | Potency [2] | Potency [3] | Potency [4]

O=C(NCc1ccc(F)cc1)c1ccc2c(=O)n3c(nc2c1)CCCCC3
inactive: Potency [1] | Potency [2] | Potency [3] | Potency [4]

COc1ccc(-c2[nH]c(-c3ccc(SC)cc3)nc2SCC(=O)Nc2nccs2)cc1
active: Potency [1] 84.9 µM
inactive: Potency [2] | Potency [3] | Potency [4]

O=C1C[C@H]2C=CCc3cccc(c32)CN1Cc1ccc(Cl)cc1
active: Potency [4] 44.1 µM
inactive: Potency [1] | Potency [2] | Potency [3]

Cc1ccc(S(=O)(=O)N2[C@@H](CO)CO[C@H]2CC(=O)c2ccc(F)cc2)cc1
inactive: Potency [1] | Potency [2] | Potency [3] | Potency [4]

COc1ccc(-c2nc3cc(C)ccc3cc2CN(C(=O)c2cccs2)C2CC2)cc1OC
inactive: Potency [1] | Potency [2] | Potency [3]
active: Potency [4] 49.4 µM

O=C(O)c1cc(-c2ccc(-c3c(-c4ccc5c(c4)OCO5)noc3-c3ccsc3)cc2)nc2ccccc12
active: Potency [1] 75.7 µM | Potency [4] 37.9 µM
inactive: Potency [2] | Potency [3]

Fc1ccccc1N1CCN(c2ncnc3onc(-c4ccc(Cl)cc4)c23)CC1
inactive: Potency [1] | Potency [2] | Potency [3] | Potency [4]

COc1ccc2c(c1)CC/C(=C\Nc1ccc3c(c1)OCO3)C2=O
active: Potency [2] 112 µM | Potency [3] 100 µM
inactive: Potency [1] | Potency [4]

CC(=O)CCc1oc2ccc(C)cc2c1-c1ccccc1
inactive: Potency [1] | Potency [2] | Potency [3] | Potency [4]

CCCCN(C(=O)CSc1n[nH]c(-c2ccc(C)cc2)n1)c1c(N)n(CCCC)c(=O)[nH]c1=O
inactive: Potency [1] | Potency [2] | Potency [3] | Potency [4]

Cc1ccc(-n2nc(C(=O)N(C)c3ccc(C)c(C)c3)c3c4ccccc4n(C)c3c2=O)cc1
inactive: Potency [1] | Potency [2] | Potency [3] | outcome [4] inactive [at 12.7 µM]

COc1ccccc1N1CCN(c2ccc3c(c2)S(=O)(=O)c2cccc(C(=O)NCC4CC4)c2C3=O)CC1
inactive: Potency [1] | Potency [2] | Potency [3] | Potency [4]

CCc1ccccc1NC(=O)CCC(=O)N1CCN(C(C)=O)CC1
inactive: Potency [1] | Potency [2] | Potency [3] | Potency [4]

CC(c1ccc(N(C)C)cc1)c1ccnc2ccccc12 (configuration not stated)
inactive: Potency [1] | Potency [2] | Potency [3] | Potency [4]

COc1cc2c3nnc(-c4ccccc4)c-3cn(Cc3ccc(F)cc3)c2cc1OC
inactive: Potency [1] | Potency [2] | Potency [3] | Potency [4]

Cc1nc2ccccc2c(=O)n1/N=C/c1ccccc1O
active: Potency [1] 35.5 µM
inactive: Potency [2] | activation [3] 1.94% [at 17.1 µM, percent relative to cAMP agonist control] | Potency [4]

COc1ccc(C(=O)N(Cc2ccccc2)c2cccc(C)c2)c(OC)c1OC
inactive: Potency [1] | Potency [2] | Potency [3] | Potency [4]

COc1ccc(C(=O)NCc2ccc3c(c2)CCN3C(=O)c2ccc(C)cc2)cc1
inactive: Potency [1] | Potency [2] | Potency [3] | Potency [4]

Cc1cc(NC(=O)CSc2nc(-c3ccccc3)nc3c2c(=O)n(C)c(=O)n3C)no1
inactive: Potency [1] | Potency [2] | activation [3] 0% [at 17.1 µM, percent relative to cAMP agonist control] | Potency [4]

COc1ccc(C(C(=O)c2ccccc2)c2ccccc2)cc1 (configuration not stated)
active: Potency [2] 100 µM | Potency [3] 50.1 µM
inactive: Potency [1] | Potency [4]

Cc1cccc(C)c1OCC(=O)N(Cc1ccco1)Cc1ccco1
inactive: Potency [1] | Potency [2] | Potency [3] | Potency [4]

CCCCN(C(=O)c1cccc2c(=O)c(C)c(-c3ccccc3)oc12)c1ccccc1
inactive: Potency [1] | Potency [2] | activation [3] 8.49% [at 17.1 µM, percent relative to cAMP agonist control] | Potency [4]

COc1ccc(Cl)cc1NC(=O)CN(C)C(=O)c1cc2c(s1)CCC(C)C2 (configuration not stated)
inactive: Potency [1] | Potency [2] | Potency [3] | Potency [4]

CC(=O)Nc1ccc(SC[C@H](C)CN2CC[C@H](C(C)(C)C)CCC2=O)cc1
inactive: Potency [1] | Potency [2] | Potency [3]
active: Potency [4] 44.1 µM

COc1ccc(NC(=O)Cn2c(SCc3cc(C)ccc3C)nc3ccncc32)c(OC)c1OC
inactive: Potency [1] | Potency [2] | Potency [3] | outcome [4] inactive [at 12.7 µM]

COc1ccc2c(c1)cc(C(=O)N/N=C/c1c(O)c(C(=O)O)cc3ccccc13)n2C
active: Potency [1] 67.5 µM | Potency [4] 75.7 µM
inactive: Potency [2] | Potency [3]

Nc1c(C(=O)Nc2ccc3c(c2)OCCO3)nnn1Cc1cccc(Br)c1
inactive: Potency [1] | Potency [2] | activation [3] 11.4% [at 17.1 µM, percent relative to cAMP agonist control] | Potency [4]

COc1ccc(-n2c(SCC(=O)Nc3nccs3)nc3c(c2=O)SC(C)C3)cc1 (configuration not stated)
inactive: Potency [1] | Potency [2] | Potency [3] | Potency [4]

Cc1cc(N(C)C)cc(C)c1/C=C/c1ccnc2ccccc12
active: Potency [4] 13.9 µM
inactive: Potency [1] | Potency [2] | Potency [3]

CCCCN(Cc1ccc(C(=O)N[C@H](C(=O)O)C(C)C)cc1)C(=O)C(c1ccccc1)c1ccccc1
inactive: Potency [1] | Potency [2] | activation [3] 8.93% [at 17.1 µM, percent relative to cAMP agonist control] | Potency [4]

COCCN(CCOC)Cc1cc(=O)oc2cc(C)c(C)cc12
inactive: Potency [1] | Potency [2] | activation [3] 2.1% [at 17.1 µM, percent relative to cAMP agonist control] | Potency [4]

COCCCn1c(-c2ccccc2)nc2ccccc2c1=O
inactive: Potency [1] | Potency [2] | Potency [3] | Potency [4]

NC(=O)Nc1ccc(/C=C2\C=Cc3ccccc32)cc1
active: Potency [4] 44.1 µM
inactive: Potency [1] | Potency [2] | Potency [3]

COc1ccc(OC)c2c(/C=C/c3c(C)[nH]c4ccccc34)ccnc12
inactive: Potency [1] | Potency [2] | Potency [3] | Potency [4]

Cc1cccc(N2CCN(c3ccc(C(=O)O)cc3NC(=O)c3ccccc3F)CC2C)c1 (configuration not stated)
inactive: Potency [2] | Potency [3] | outcome [4] inactive [at 12.7 µM] | Potency [5]
active: Potency [1] 84.9 µM

CC(C)O/C(=N\S(=O)(=O)c1ccc(Cl)cc1)c1ccccc1
active: Potency [4] 16.9 µM
inactive: Potency [1] | Potency [2] | Potency [3] | Potency [5]

COc1cc(Nc2nc(SCc3cccc(Cl)c3)nc3ccccc23)cc(OC)c1
inactive: Potency [1] | Potency [2] | Potency [3] | Potency [5]
active: Potency [4] 0.151 µM

C(=C\c1nccc2ccccc12)/c1ccc(N2CCOCC2)cc1
inactive: Potency [1] | Potency [2] | Potency [3] | Potency [4]

NC(=O)c1cc2ccc(O)cc2oc1=NCc1ccccc1
active: Potency [2] 112 µM | Potency [3] 112 µM
inactive: Potency [1] | Potency [4] | Potency [5]

CCCC1C2CN(C(C)C)CC=C2C(C#N)=C(N)C1(C#N)C#N (configuration not stated)
inactive: Potency [5]
active: Potency [1] 37.9 µM | Potency [2] 35.5 µM | Potency [3] 56.2 µM | Potency [4] 33.8 µM

O=C(NCc1ccco1)c1c[nH]c2ccc(S(=O)(=O)N3CCOCC3)cc2c1=O
inactive: Potency [1] | Potency [2] | activation [3] 7.59% [at 17.1 µM, percent relative to cAMP agonist control] | Potency [4] | activity change, negative = inhibition [5] 1.66% [at 30.8 µM]

CN(C)c1ccc(/C=C/c2ccnc3ccc(F)cc23)cc1
inactive: Potency [1] | Potency [2] | Potency [3] | Potency [4]

Fc1cc(F)c(F)c(SCn2cc(Br)cn2)c1F
inactive: Potency [1] | Potency [2] | activation [3] 5.6% [at 17.1 µM, percent relative to cAMP agonist control] | Potency [4] | activity change, negative = inhibition [5] -7.43% [at 30.8 µM]
